Compound activity (PubChem BioAssay)
This is one part of a sample in which hits are shown more often than they occur.
Chlamy TAG – inducers of TAG accumulation in Chlamydomonas, primary screen, qHTS, Chlamydomonas reinhardtii; Nile Red fluorescence, 72 h; calls only at 10 µM (by protocol); 44,000 compounds, 0.84% hits; AID 1159537, 2015; call rule not given here;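 further: hits raise Nile Red signal meaning more stored TAG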
Numbers without * were called inactive; i = inactive; + = active, no number.

SMILES | Chlamy TAG
CC(=O)C1=C(C)NC(SCc2ccccc2)=C(C#N)C1c1cccc([N+](=O)[O-])c1 (stereo not drawn) | i
CC(=O)Nc1ccc(C(=O)Nc2cccc([N+](=O)[O-])c2C)cc1 | i
CCCc1cc(=O)[nH]c(N=C(N)Nc2cccc(C)c2)n1 | i
COc1ccc(OC)c(NC(=O)CSc2nnc(-c3ccc(Cl)cc3Cl)n2N)c1 | i
CN(C)CCNc1ccc([N+](=O)[O-])cc1Cl | i
Cc1cc(C)cc(NS(=O)(=O)c2cccs2)c1 | i
Cn1c(SCC(=O)NCc2ccccc2)nnc1-c1ccc(NC(=O)c2ccccc2F)cc1 | i
O=S(=O)(c1ccc(F)cc1)N1CCN(C2CCCCC2)CC1 | +
COc1cc(C=O)ccc1OCc1cccc(C(=O)O)c1 | i
Cc1c(C(=O)Nc2ccc(F)c(F)c2)cccc1[N+](=O)[O-] | +
COc1ccc(OC)c(/C=C(\C#N)c2nn(-c3ccccc3)c(N)c2C#N)c1 | i
O=C(Nc1ccc([N+](=O)[O-])cc1)c1ccccc1Cl | +
CCN1CCC(N2CCN(C=O)CC2)CC1 | i
CCN1CCN(CC2CC3C=CC2C3)CC1 (stereo not drawn) | i
Cc1ccc2nc(NC(=O)C3CC3)sc2c1 | +
CCS(=O)(=O)Nc1cccc(NS(=O)(=O)CC)c1 | i
COc1ccc(N(CC(=O)N2CCN(c3ccccc3F)CC2)S(C)(=O)=O)cc1Cl | i
COc1ccc(NC(=O)CSc2cccc3cccnc23)cc1 | i
CN1CCN(CCCc2ccccc2)CC1 | i
COc1ccc(CN(C)C2CCCCC2)c(C)c1C | +
Cc1sc(NC(=O)CC(c2ccccc2)c2ccccc2)c(C(N)=O)c1C | i
CN(C)CC(C)(C)CNC1C2CC3CC(C2)CC1C3 (stereo not drawn) | i
COc1cccc(N2C(=O)CC(SCC(=O)Nc3ccc(F)cc3)C2=O)c1 (stereo not drawn) | i
CCOC(=O)N1CCN(CC(O)COc2ccc(C(C)(C)C)cc2)CC1 (stereo not drawn) | i
O=C(C1COc2ccccc2O1)N1CCN(Cc2ccccc2)CC1 (stereo not drawn) | +
SMILES | Chlamy TAG
COc1cc(C(=O)N2CCN(Cc3ccccc3F)CC2)cc(OC)c1OC | i
CC(C)(C)C(=O)Nc1cccc(C(=O)Nc2ccc(Cl)cc2)c1 | i
NS(=O)(=O)c1ccc(CNC(=O)c2cc(-c3ccc4c(c3)OCO4)nc3ccccc23)cc1 | i
Cc1cc(C)c(OCCCN2CCCC2)c(C)c1 | i
CCOc1ccccc1NC(=O)CCC1CCCCC1 | i
CC(C)c1ccc(OCC(=O)N2CCOCC2)cc1 | i
COc1ccc(N2CCN(C(=O)c3ccc(CN4CCc5ccccc5C4)cc3)CC2)cc1 | i
COCCCNC(=O)c1oc2ccccc2c1C | i
O=[N+]([O-])c1ccc(N2CCCC2)cc1NCC1CCCO1 (stereo not drawn) | i
Cc1cc(S(N)(=O)=O)c(C)c(S(=O)(=O)c2ccc(Cl)cc2)c1 | i
CCOc1cc(C(=O)Nc2ccc([N+](=O)[O-])cc2Cl)cc(OCC)c1OCC | i
COc1cccc(C(=O)N2CCN(Cc3ccncc3)CC2)c1 | i
NC(=O)C1CCN(CC2CC3C=CC2C3)CC1 (stereo not drawn) | i
CC(O)c1nc2ccccc2n1Cc1ccccc1Cl (stereo not drawn) | i
Brc1ccc2ncnc(N3CCOCC3)c2c1 | i
CCCC1CCc2c(sc(NC(=O)c3ccc([N+](=O)[O-])cc3Cl)c2C(N)=O)C1 (stereo not drawn) | i
Cc1cccc(OCCCCN2CCCCC2)c1 | i
CC(=O)c1cccc(NC(=O)CN(C)S(=O)(=O)c2ccc(C)cc2)c1 | i
CCOc1ccc(C(=O)NCCC(=O)O)cc1 | i
COc1ccc(C(=O)NCCc2ccc(F)cc2)cc1 | i
O=C(C1CCN(Cc2ccccc2)CC1)N1CCc2ccccc2C1 | i
Cc1c(C=O)c2ccccc2n1CC(=O)N1CCc2ccccc21 | i
CCC(C)c1ccc(OCCCN2CCN(C)CC2)cc1 (stereo not drawn) | +
CC(NC(=O)c1ccccc1Br)C1CC2CCC1C2 (stereo not drawn) | i
O=C(CCC1CCCCC1)Nc1ccccc1Br | i
SMILES | Chlamy TAG
O=C(O)CNC(=O)NC12CC3CC(CC(C3)C1)C2 | i
O=[N+]([O-])c1ccc(CN2CCCCC2)cc1 | i
Oc1ccccc1-c1noc(-c2ccccc2O)n1 | i
CN(C)CCCOc1ccc(Cl)cc1Br | i
CC(=O)N(C1=C(N(C)C)C(=O)c2ccccc2C1=O)c1ccc(F)c(F)c1 | i
Cc1cc(C2(c3ccc(O)c(C)c3)C(=O)N(Cc3ccccc3)c3ccccc32)ccc1O | i
O=C(Nc1ccc(N2CCCC2)c(Cl)c1)c1ccccc1I | i
COc1cc2c(cc1OC)CN(Cc1ccc(F)cc1)CC2 | +
Cc1ccc(OCCCCN2CCCCC2)c(C)c1 | +
O=C(COc1ccc(Br)cc1)NC1CCCC1 | i
Cc1ccc(C(C)C)cc1OCCOCCN1CCOCC1 | +
CCc1ccc(CN(C)C2CCN(C)CC2)cc1 | +
CC(C)NCC(=O)NC12CC3CC(CC(C3)C1)C2 | +
COc1cc(CN2CCN(Cc3cccc([N+](=O)[O-])c3)CC2)cc(OC)c1OC | i
CNCC(=O)NC12CC3CC(CC(C3)C1)C2 | i
Brc1ccccc1OCCCN1CCOCC1 | i
CC(=O)Nc1ccc(S(=O)(=O)Nc2cc([N+](=O)[O-])ccc2C)cc1 | +
COc1ccc(CNC2CCCCC2C)cc1 (stereo not drawn) | i
O=C(Nc1ccc(Cl)cc1F)c1c(F)c(F)c(F)c(F)c1F | +
COCCCN1C(=O)C(O)=C(C(=O)c2ccco2)C1c1cccc(Cl)c1 (stereo not drawn) | i
CCOc1ccc(OCCN2CCCC2)cc1 | i
Cc1cc(C)c(NC(=O)C2CCCCC2)c(Cl)c1 | i
O=C(Nc1ccc(NS(=O)(=O)c2ccccc2)cc1)c1ccccc1 | i
COc1ccc(CC(=O)NC2CCCC2)cc1 | i
COc1ccc(CNC(=O)C(=O)Nc2c(C)cc(C)cc2C)cc1 | i
SMILES | Chlamy TAG
O=C(c1cccc(Cl)c1)N1CCN(S(=O)(=O)c2ccc([N+](=O)[O-])cc2)CC1 | i
CN(CC(O)COCc1ccccc1)C1CCCCC1 (stereo not drawn) | i
Cc1cc(C(c2ccccc2)c2cc(C)c(N)c(C)c2)cc(C)c1N | i
O=C(c1ccccc1)N1CCN(C2C3CC4CC(C3)CC2C4)CC1 (stereo not drawn) | i
CC(=O)c1ccc(NC(=O)/C(=C\c2ccc(Br)cc2)NC(=O)c2ccco2)cc1 | i
Clc1cccc(CN2CCC(N3CCCCCC3)CC2)c1 | i
O=[N+]([O-])c1cccc(CNC2CCCCCC2)c1 | +
CCOc1ccccc1NC(=O)CN(c1cccc(OC)c1)S(=O)(=O)c1ccc(C)cc1 | i
Clc1cc(Br)ccc1OCCCN1CCCC1 | i
Cc1cccc(NC(=O)C(=O)NCC(O)c2ccccc2)c1 (stereo not drawn) | i
O=C(CCCc1ccccc1)Nc1nc2ccccc2s1 | i
CCN(C(=O)c1sc2cc([N+](=O)[O-])ccc2c1Cl)c1ccc2c(c1)OCO2 | i
COc1ccc(CN2CCN(Cc3ccc([N+](=O)[O-])cc3)CC2)cc1OC | +
CCOc1ccc(CN2CCC(C(=O)N3CCN(Cc4ccccc4)CC3)CC2)cc1 | i
